The values below come from paper PMC12136788.

Over roughly 5,800 sequences, “enrichment r” has its median near 0.68; the highest 2% begin near 11. These entries were drawn from the full list.

B1: chr20:35276351:35277713:-|three_prime_utr|ENSG00000126005|control|control|control (ssRNA)
RNA: GGGAGUUCUACAGUCCGACGAUCCUCCUCUCCCCACGUCCCUGCGUCUCUUACACCCCCUCCCACCCGAGGCUCCCCAGAGAUAGCAGAGAAUUCGAAGAGGUCGCCGGGGACUGGAAAGAAGUCCCGGCAGGGCCGCCUUCGCAACAGAGGAUUGAGCAUCA
B2: chr2:42328916:42329027:+|CDS|ENSG00000143924|unk|FALSE|unique (ssRNA)
RNA: GGGAGUUCUACAGUCCGACGAUCAGAAGGAUCUGAUGGGACAGAUAUCAAUGCACUGGUGCGAUCCCACAAUAGAAAGGUGAUAGCUGUUGCCGAUGACUUUUGUAAAGUCCAUCUGUUUCAGUAUCCCUGCUCCAAAGCAAACAACAGAGGAUUGAGCAUCA
B3: chr1:28742582:28742694:+|CDS|ENSG00000198492|unk|FALSE|bound_elsewhere (ssRNA)
RNA: GGGAGUUCUACAGUCCGACGAUCAGCAACGGAGAGCCCCACUUCCUACCAGAUGCAAUGUUUGGGCAACCAGGAGCCCUAGGUAGCACUCCAUUUCUUGGUCAGCAUGGUUUUAAUUUCUUUCCCAGUGGGAUUGACUUCUCACAACAGAGGAUUGAGCAUCA
B4: chr1:235182574:235182675:-|CDS|ENSG00000054267|unk|FALSE|unique (ssRNA)
RNA: GGGAGUUCUACAGUCCGACGAUCUUUGACCAACAACAGAAAUGAUCUUAUUUCAAAGGAGGAACAGAACAGUUCAUCUUUGCUAGAAGAAAACAAAGUUCAUGCAGAUUUGGUAAUAUCCAAACCAGUGUCAAAAUCUCCAGACAACAGAGGAUUGAGCAUCA
B5: chr14:81473690:81473791:-|3pUTR|ENSG00000071537|msi1|total|mutant (ssRNA)
RNA: GGGAGUUCUACAGUCCGACGAUCCAGUGUUUUGGAAGUAUGCAUGCAGGCCUAUAAAUGAAAAACACAAUUCUUUAUGUGUACCGCAUGUGUAUUAAUGUCUAACUACAUACGCAAAAACUUCCUUUACAGAGGUUCGGACUACAACAGAGGAUUGAGCAUCA
B6: chr3:124966548:124966651:-|3pUTR|ENSG00000173706|unk|FALSE|bound_elsewhere (ssRNA)
RNA: GGGAGUUCUACAGUCCGACGAUCAGGAAGAAUGCAAAGUUCAGUAUUUCAAUACUUUGUAUUUUACUUGAAAUUACCCUUAGUAGCAUCUUUUUUUUCCUGUCUGAAAGCUUUUGUGUGGAUGAGAAGGGACAUUUCAUUUCCCAACAGAGGAUUGAGCAUCA
B7: chr1:225419324:225419425:-|CDS|ENSG00000143815|msi1|FALSE|unique (ssRNA)
RNA: GGGAGUUCUACAGUCCGACGAUCUUACAUAGCAACACAGUAUAGCCUUCGUCCAAGAAGAGAAGAAGUCAAAUUAAAAGAAAUAGAUUCUAAGGAAGAAAAAUACGUUGCAAAAGAACUGGCAGUGAGAACCUUUGAAGUGACCAACAGAGGAUUGAGCAUCA
B8: chr16:18841627:18841728:-|CDS|ENSG00000157106|msi1|FALSE|bound_elsewhere (ssRNA)
RNA: GGGAGUUCUACAGUCCGACGAUCUACAAUUAAUCGCCAAGAAACACCCCGGUUCCAUGCUCGACACUAUUCUGUAACACCACUAGGAACAAGAUCAGGACUAAUCCAGUGGGUAGAUGGAGCCACACCCUUAUUUGGUCUUUACAACAGAGGAUUGAGCAUCA
B9: chr15:65058426:65058617:-|CDS|ENSG00000103710|control|control|control (ssRNA)
RNA: GGGAGUUCUACAGUCCGACGAUCCUGAACUGGGCCCAUGCCUUCCUGGUGGUGUACAGCGUCGACAGCCGCCAGAGCUUUGAUAGCAGCAGCAGCUACCUGGAGCUGCUUGCCUUGCACGCGAAGGAGACACAGCGCAGCAUCCAACAGAGGAUUGAGCAUCA
B10: chr8:28970260:28970371:+|CDS|ENSG00000147421|unk|total|mutant (ssRNA)
RNA: GGGAGUUCUACAGUCCGACGAUCUCUUCCUCUACAGCUACAGCUUCCACACAGACGCAGCAUUCGGGAAUGUCCCCGUCACCCCGCAACAGUUAUGAUACUUCCCCACAGCCUUGCACUACCAAUCAAAAUGGGAGGGAGAAUCAACAGAGGAUUGAGCAUCA
B11: chr1:13148904:13149928:-|three_prime_utr|ENSG00000280267|control|control|control (ssRNA)
RNA: GGGAGUUCUACAGUCCGACGAUCCCUGGACCUGAGUGGCAUCAGACUGACCAAUUACAGUCUUGUGCCUCUCCAAAUUCUCCUAGAAAAAGUUGCAGCCACCCUUGAGUACCUGGAUUUAGAUGACUGUGGCAUCAUAGACUCCAACAGAGGAUUGAGCAUCA
B12: chr14:63372511:63372612:-|3pUTR|ENSG00000154001|unk|total|mutant (ssRNA)
RNA: GGGAGUUCUACAGUCCGACGAUCUGGGGAUGAGGGUGGGAUGGGAAAGGGAUGUAUGGAUGUUAUUGGCAUUUUUAAGUGUUCCGAGUUUUUUGGGGUUUGGGGUGGUUUUUUUUCCUUGUUUUCCUUUUUUCCUUUUAAUUGCAACAGAGGAUUGAGCAUCA
B13: chr5:74627411:74627511:-|3pUTR|ENSG00000171617|msi1_unk|total|mutant (ssRNA)
RNA: GGGAGUUCUACAGUCCGACGAUCUUUGUAAAACUGUUAUUUUUUUUUUUUUCACAAUGUGAAACUGAAGGUCAAUAAAUUAUCCGAGAUUUUCUCUUCAUUAUGUGUGUGGGUCUUCAUUUGAAUAAGACACAAUUUGAGGCACAACAGAGGAUUGAGCAUCA
B14: chr10:68442948:68443070:-|CDS|ENSG00000138346|unk|total|mutant (ssRNA)
RNA: GGGAGUUCUACAGUCCGACGAUCCCCAAUUGUGAUGCUGCCCAAAACCGAAGAAGAAACCCAGCAUCUGAAGCAAACACACUCCGAAUAUUUCAGCCUUUGGUGUCUAAUGUUAACCCUGGAGUCACAAUCGAAGGAUAAUAACAACAGAGGAUUGAGCAUCA
B15: ENSG00000127995:stop:overlap|stop_codon|ENSG00000127995|stop_codon|NA|stop_codon (ssRNA)
RNA: GGGAGUUCUACAGUCCGACGAUCUAGCUGCAUUUUUUUGUGGACUCCUCAUCUUAUCAUCCAUUCAAGAUAAAUCAAAACAUUAGGUUCCAAAAAUUCUAAAAAACCUAAACUCUUCAGGCUACCUUUGUGUGUCUCUAGAAGCAACAGAGGAUUGAGCAUCA
B16: chr12:13219749:13219850:+|3pUTR|ENSG00000134531|unk|total|mutant (ssRNA)
RNA: GGGAGUUCUACAGUCCGACGAUCACAACAGUGGAUGGGGAGGAAGAACAGACUUUUGAGCUCUUCCCAAUACCGGAAUGUGUCCGUUCUAAAAAUUUUCUUAAGUUGUUUGCUUGGAACUCAGAGUAUAUUUUUCCAUACGAACAACAGAGGAUUGAGCAUCA
B17: chr10:128098466:128098636:-|3pUTR|ENSG00000148773|msi1|total|mutant (ssRNA)
RNA: GGGAGUUCUACAGUCCGACGAUCUCCUUUCCUUUCUGAAAAUAAAGUUUUGUGCUUUGGAGAAUGACUCGUGAGCACAUCUUCCGGGACCAAGAGUGACUUUCUGUAAGGAGUGACUCGUGGCUUGCCUUGGUCUCUUGGGAACAACAGAGGAUUGAGCAUCA
B18: chr7:137014887:137014989:+|CDS|ENSG00000181072|unk|total|mutant (ssRNA)
RNA: GGGAGUUCUACAGUCCGACGAUCGCUACUUGGCUACUGAUCCGAGAACGCAAAAUGAAUAACUCAACAAACUCCUCUAACAACCGCCUGGCUCUUACAAGUCCUUAUAAGACAUUUGAAGUGGUGUUUAUUGUCCUGGUGGCUCAACAGAGGAUUGAGCAUCA
B19: chr17:8173470:8173636:-|3pUTR|ENSG00000179029|msi1|total|mutant (ssRNA)
RNA: GGGAGUUCUACAGUCCGACGAUCUGUUUGUCUGUAUCGUCAGGUGGGAUAAUCCUUACCUGUUCCUCCUCCGGAGGGCAGAUCCGAACAUGAUGAUUGGAGAUGCAUGAAACGUGAUUAACGUCUCUGCGUAAUCAGGACUUGCAACAGAGGAUUGAGCAUCA
B20: ENSG00000124766:be:win_3601|3pUTR|ENSG00000124766|bound_else_gene|NA|bound_elsewhere_windowed (ssRNA)
RNA: GGGAGUUCUACAGUCCGACGAUCUGUACUGCGUUUUUCAUUCUUGUAUUUGACUAUUUAAUCCUUUCUACUUGUCGCUAAAUAUAAUUGUUUUAGUCUUAUGGCAUGAUGAUAGCAUAUGUGUUCAGGUUUAUAGCUGUUGUGCAACAGAGGAUUGAGCAUCA
B21: ENSG00000198589:be:win_7751|CDS|ENSG00000198589|bound_else_gene|NA|bound_elsewhere_windowed (ssRNA)
RNA: GGGAGUUCUACAGUCCGACGAUCAAGUGCAUUCCCAGUGCUUUGUCAUCACUUCAGACAACCGCUAUAUUCUCGUCUGUGGCUUCUGGGAUAAAAGUUUCAGAGUCUAUUCUACAGACACAGGAAGAUUGAUCCAAGUGGUGUCAACAGAGGAUUGAGCAUCA
B22: ENSG00000198589:be:win_2051|CDS|ENSG00000198589|bound_else_gene|NA|bound_elsewhere_windowed (ssRNA)
RNA: GGGAGUUCUACAGUCCGACGAUCUACUGACUAUGCAUGAGGAUGACAAUCUAAUGGAUGUCCUACAGCUGCUUGUUGCAUUAAUGUCAGAACACCCUAACUCUAUGAUUCCUGCUUUUGACCAAAGGAAUGGGUUACGUGUUACAACAGAGGAUUGAGCAUCA
B23: chr17:42842016:42842117:+|3pUTR|ENSG00000131467|msi1|FALSE|unique (ssRNA)
RNA: GGGAGUUCUACAGUCCGACGAUCUUACUGUUUCUUUCCUCUGUGGGGCAUUGGAUCCUCCCACAGUUGCCCUGGUGAUGACUUAGGGCUUCCCAUCUGUGUACAUCCCACUUUGAAUCUUGAUCGUGACAAGAAAUACCUUAGCAACAGAGGAUUGAGCAUCA
B24: chr6:132296306:132296407:-|3pUTR|ENSG00000079931|msi1|FALSE|unique (ssRNA)
RNA: GGGAGUUCUACAGUCCGACGAUCAUGGGAAACAUAGAAAUGGUAUGUAUUAAUAACUGAUCAUAGGCUGAGGAGAAAAAAUGUAGCUGGCUGCAAACCCAGUGCUGUGAGGUGACUUAUAUGAGGUUCCAGAUCAAAGACAGGCAACAGAGGAUUGAGCAUCA
B25: chr2:69942770:69942871:+|3pUTR|ENSG00000059728|unk|total|mutant (ssRNA)
RNA: GGGAGUUCUACAGUCCGACGAUCUGUUUCCAGAUGUUUCUUUAUGUAAAUAUGACGCCAAUGUAAAUCCUGUGUCAAGAUCACCGAGAAUGGUGCUUUUUACUACAGUCCGCACAUGCAUUUUCCGAAACUACUACAUGUUUUCAACAGAGGAUUGAGCAUCA
B26: ENSG00000107863:be:win_51|CDS|ENSG00000107863|bound_else_gene|NA|bound_elsewhere_windowed (ssRNA)
RNA: GGGAGUUCUACAGUCCGACGAUCCAAGGCCUGCGAGGUCUCAAAAAAUAAAGAUGGAAAAGAACAAAGUGAAACUGUAUCACUGUCUGAAGAUGAAACAUUCUCCUGGCCAGGUCCCAAAACAGUUACGUUGAAAAGAACAUCCAACAGAGGAUUGAGCAUCA

This test has as its target T1, UNK ZnF1-6 (called full-length) (human, UniProt Q9C0B0 30-357).
T1 sequence: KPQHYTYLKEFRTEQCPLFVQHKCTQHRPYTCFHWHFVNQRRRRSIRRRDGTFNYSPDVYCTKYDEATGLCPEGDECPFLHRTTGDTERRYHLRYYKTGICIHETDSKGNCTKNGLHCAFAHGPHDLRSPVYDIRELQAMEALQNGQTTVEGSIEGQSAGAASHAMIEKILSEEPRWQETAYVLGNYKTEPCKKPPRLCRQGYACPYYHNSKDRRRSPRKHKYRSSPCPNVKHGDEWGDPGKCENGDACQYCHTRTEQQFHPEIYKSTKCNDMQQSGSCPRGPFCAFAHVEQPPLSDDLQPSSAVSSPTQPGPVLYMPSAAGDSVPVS
Kind of test: nsRBNS (natural sequence RNA bind-n-seq); RBNS binding buffer (assumed for nsRBNS): 25 mM Tris pH 7.5, 150 mM KCl, 3 mM MgCl2, 0.01% Triton X-100, 500 ug/ml BSA, 20 U/ml SUPERase-In, 4 C; UNK is unkempt and MSI1 is Musashi-1; names of the RNAs are library labels; protein concentration not given here; high values mean tight binding.
In the case of B1, the binding signal was 0.869 enrichment R.
To B2 belongs 0.424 enrichment R.
With B3 the figure was 0.665 enrichment R; with B4, 0.258 enrichment R; with B5, 0.563 enrichment R.
With B6 the figure was 1.1 enrichment R; with B7, 0.538 enrichment R.
With B8, the binding signal was 0.869 enrichment R.
With B9 the figure was 0.597 enrichment R; with B10, 0.625 enrichment R.
B11 displayed a binding signal of 0.577 enrichment R.
To B12 belongs 1.7 enrichment R; to B13, 0.75 enrichment R.
To B14 belongs 0.471 enrichment R.
With B15 the figure was 0.828 enrichment R; with B16, 0.58 enrichment R.
Molecule B17 displayed a binding signal of 0.483 enrichment R.
To B18 belongs 0.461 enrichment R; to B19, 0.686 enrichment R.
With B20 the figure was 0.795 enrichment R.
Turning to B21, the binding signal is 0.285 enrichment R.
With B22 the figure was 0.35 enrichment R; with B23, 0.557 enrichment R.
To B24 belongs 0.863 enrichment R; to B25, 0.355 enrichment R; to B26, 0.505 enrichment R.
